# Test results taken from the supplement of paper PMC6555819.
# Tests used:
# Assay in all cases: PBM binding z-score (relative to random genomic background probes); higher = stronger binding; sequences stand for … in GC…GCGATTGACAGCGTAGAATGAAGG
# [1] = tested on: FXR:RXRa (NR concentration 270 nM, RXRa partner concentration 90 nM)
# In short: (§1)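 Binding buffer was PBS pH 7.4 with 2% milk, 0.02% Triton X-100, 1 mM DTT, 0.2 mg/mL BSA and 0.4 mg/ml salmon testes DNA. In it, ligand-free nuclear receptor dimers were incubated 1 h on custom Agilent 4×180K protein-binding microarrays carrying double-stranded probes. Antibodies against each partner (one per run) detected binding, and z-scores were calculated against random background probes after regression normalization of scanned fluorescence.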
# [2] = tested on: LXRa:RXRa (NR concentration 270 nM, RXRa partner concentration 90 nM)
# In short: as §1
# [3] = tested on: LXRa homodimer (NR concentration 270 nM)
# In short: as §1
# [4] = tested on: LXRb:RXRa (NR concentration 270 nM, RXRa partner concentration 90 nM)
# In short: as §1
# [5] = tested on: LXRb homodimer (NR concentration 270 nM)
# In short: as §1
# [6] = tested on: PPARa:RXRa (NR concentration 270 nM, RXRa partner concentration 90 nM)
# In short: as §1
# [7] = tested on: PPARg:RXRa (NR concentration 180 nM, RXRa partner concentration 90 nM)
# In short: as §1
# [8] = tested on: PPARg:RXRa 270nM:90nM, anti-RXR (NR concentration 270 nM, RXRa partner concentration 90 nM)
# In short: as §1
# [9] = tested on: PPARg:RXRa 30nM:10nM, anti-RXR (NR concentration 30 nM, RXRa partner concentration 10 nM)
# In short: as §1
# [10] = tested on: PPARg:RXRa 90nM:30nM, anti-RXR (NR concentration 90 nM, RXRa partner concentration 30 nM)
# In short: as §1
# [11] = tested on: PPARg:RXRa DBDmut IVT, anti-RXR (DBD mutation: RXRa K156A/R161A, NR concentration 270 nM, RXRa partner concentration 90 nM)
# In short: as §1
# [12] = tested on: PPARg:RXRa IVT, anti-PPARg (NR concentration 270 nM, RXRa partner concentration 90 nM)
# In short: as §1
# [13] = tested on: PPARg DBDmut:RXRa IVT, anti-PPARg (DBD mutation: PPARg1 K132A/R137A, NR concentration 270 nM, RXRa partner concentration 90 nM)
# In short: as §1
# [14] = tested on: PPARg DBDmut IVT, anti-PPARg (DBD mutation: PPARg1 K132A/R137A, NR concentration 270 nM)
# In short: as §1
# [15] = tested on: PPARg homodimer (NR concentration 180 nM)
# In short: as §1
# [16] = tested on: PXR:RXRa (NR concentration 270 nM, RXRa partner concentration 90 nM)
# In short: as §1
# [17] = tested on: PXR homodimer (NR concentration 270 nM)
# In short: as §1
# [18] = tested on: RARa:RXR (NR concentration 270 nM, RXRa partner concentration 90 nM)
# In short: as §1
# [19] = tested on: RARa homodimer (NR concentration 270 nM)
# In short: as §1
# [20] = tested on: RARb:RXRa (NR concentration 270 nM, RXRa partner concentration 90 nM)
# In short: as §1
Sequence,PBM binding z-score [1],PBM binding z-score [2],PBM binding z-score [3],PBM binding z-score [4],PBM binding z-score [5],PBM binding z-score [6],PBM binding z-score [7],PBM binding z-score [8],PBM binding z-score [9],PBM binding z-score [10],PBM binding z-score [11],PBM binding z-score [12],PBM binding z-score [13],PBM binding z-score [14],PBM binding z-score [15],PBM binding z-score [16],PBM binding z-score [17],PBM binding z-score [18],PBM binding z-score [19],PBM binding z-score [20]
ACTATTGGTTGAGACGAGGGCAACCGATAGGTTG,0.496,0.289,-0.00418,0.08,0.0327,0.62,0.556,0.157,0.062,0.367,-0.0898,0.516,0.379,0.283,0.821,1.5,0.199,1.1,0.274,1.07
GCTGCTAGGTCAGGCTGGTCAGCTAACGGGTACG,0.826,0.306,-0.725,-0.222,-1.11,1.3,0.457,0.956,-0.364,-0.0747,3.75,2.35,-1.05,-1.02,-0.17,-0.0298,-0.747,0.0805,-0.715,3.35
GCAGACAGGGGAAACGCAGGTAACTCAGGGTGGC,-0.526,-0.555,-0.616,-0.597,-1.27,-0.505,0.299,-0.604,-1.01,-0.89,-0.682,-0.536,0.0572,-0.175,-1.42,-0.626,-0.571,-0.366,-1.03,-0.337
TTGCCTAGGTCATGCGGGCCAGTATAGTGTCGGC,4.05,2.72,0.0559,1.52,-0.792,3.42,2.01,2.28,-0.182,1.06,1.47,2.82,0.433,-0.575,0.753,1.39,-0.692,2.31,-0.448,3.82
CCCTACGGGTCACGAGGTTATAGCACGACGAGCG,6.43,4.68,0.337,4.01,-0.522,5.71,6.58,6.23,2.52,4.88,2.05,4.19,0.401,0.144,2.51,4.57,0.609,5.9,1.28,4.36
AGTCAAAGTTCATCTAGGTGACGTAAGATATGCT,6.84,5.85,5.06,3.69,1.52,4.98,7.01,6.36,3.53,5.48,1.67,4.74,1.64,1.41,3.65,4.98,6.85,3.75,1.44,4.8
ATCTCTTGGTAACAAGTTCAGTGAAAGAGAGGAC,0.45,0.448,0.452,0.565,0.787,0.547,-0.00548,0.156,0.0559,0.28,-0.454,0.272,0.927,1.13,0.303,1.67,1.14,0.676,0.0703,1.37
TCTGCTAGGTCAGTCGGTCAGCTAACGAGCTGCC,1.18,0.763,-0.313,0.432,0.0608,1.92,1.25,2.34,1.11,1.44,3.05,3.83,-0.327,-0.109,0.456,-0.00116,-1.21,0.436,-1.08,3.6
AGAACGAGGGCAATTAGTTGATAGCACGGGTGGC,0.559,0.389,-0.309,0.306,-0.23,1.64,1.31,0.81,-0.134,0.104,3.45,2.65,0.442,-0.255,0.218,0.729,1.02,0.412,0.215,2.06
CGAACTAGGTCATTGACAGGACCGTGAATAGTAA,4.32,2.36,0.141,1.66,-0.048,4.62,7.17,6.36,3.72,5.79,8.09,8.42,3.24,1.41,2.02,0.914,-0.0715,1.5,0.647,3.51
TCAGACAGGTGATGGTAACTCAGGTACGCAGTCG,0.415,0.602,0.0587,0.648,-0.117,1.16,0.601,1.7,3.35,2.55,2.18,0.496,-0.328,-0.349,0.0712,0.333,0.496,0.242,0.298,0.566
CCTTACGGGTCACTCCAGGTTATGGCATCGGAGT,4.99,7.21,1.54,4.4,-0.0375,4.24,3.15,3.76,0.907,2.67,2.6,3.76,-0.451,-0.505,1.71,4.55,0.182,3.46,0.437,3.78
CGTCCAAGGTCAGAGTGGTCAGTGAATGCCGAGT,4.91,3.23,0.338,2.49,-0.0536,3.83,1.79,2.5,0.0236,1.35,2.5,2.37,-0.175,-0.939,2.59,2.78,1.03,3.16,0.908,4.8
GCTAGCAAGCCATTTGGGTCACTCAATGACGGGC,-0.28,-0.493,-0.817,-0.134,-0.898,1.15,0.614,0.042,-0.634,-0.546,0.501,1.28,-0.713,-0.878,-0.494,0.0188,-0.796,0.479,-0.835,0.979
CCGACTGGGGTATAAGGTTACCATAAGCCAGCCC,0.283,1.57,-0.00996,0.982,-0.761,1.69,1.79,2.38,0.774,2.06,1.17,1.24,-0.919,-1.39,0.667,0.301,-0.29,1.24,0.0701,0.726
